# Assay outcomes deposited in PubChem BioAssay by National Center for Advancing Translational Sciences (NCATS).
# Pf growth 48h: P. falciparum growth inhibition at 48 hours (one generation); P. falciparum luciferase growth in erythrocytes, 48 h; hit rate 5.9% among 310,000; Potency, µM (doses to about 28.7 µM), for inactives: at the top dose activity change, negative = inhibition, usual class: inhibitors; further: on the % scale 0 is the no-effect control and ±100 the full control effect
#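 Firefly luciferase activity from engineered P. falciparum reports growth; inhibitors lower the luminescent signal. Cultures contained 2% hematocrit erythrocytes at 0.1% final parasitemia.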
# HCV inh: blocks hepatitis C virus; hit rate 3.4% among 340,000; Potency, µM (highest dose often 41.8 µM), for inactives: at the top dose activity change, negative = inhibition, hits mostly inhibitors; Huh7.5.1 HCVcc-Cre infection, luciferase reporter, 44 h; further: on the % scale 0 is the no-effect control and ±100 the full control effect
#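 A cell-based infection assay in which seeded cells (1,000 per well) receive test compound after 4 h, are inoculated with HCVcc-Cre at approximately 0.5 moi, and are incubated 44 h before luminescence detection.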
# AMA1 RON2 block: disrupts binding of P. falciparum AMA1 to RON2; AlphaScreen AMA1-biotinylated RON2 peptide binding; Potency, µM (top dose mostly 58.2 µM), for the others: at the highest dose activity change, negative = inhibition, hits mostly inhibitors; hit rate 0.2% among 360,000;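 further: 0% = vehicle wells and -100% = peptide control; nearly all actives have a fitted effect of over 45% in size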
#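 AMA1 (3D7) with his tag at 25 nM final met compounds first, then biotinylated RON2 peptide at 25 nM; detection used donor plus acceptor beads, 10 µg/mL apiece, read by AlphaScreen after 30 min at room temperature.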
# Pf growth 96h: P. falciparum growth inhibition at 96 hours. P. falciparum luciferase reporter growth, 96 h. Potency, µM (highest dose often 28.7 µM), inactives show top-dose activity change, negative = inhibition, usual class: inhibitors. hit rate 6.9% among 320,000. AID 504834; further: on the % scale 0 is the no-effect control and ±100 the full control effect
#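 Readout is luminescence from an integrated firefly luciferase in P. falciparum. Red cells, 2% hematocrit and 0.05% parasitemia final, were cultured with compound through two parasite generations (96 hours) at 37 C, 5% CO2.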
# SARS PLpro yeast: blocks SARS-CoV papain-like protease in a yeast assay | S. cerevisiae expressing SARS-CoV PLpro, growth rescue | Potency, µM (top dose mostly 32.9 µM), without a hit: at the top dose activity, positive = growth rescue, most hits filed as activators | hit rate 0.19% among 330,000 | AID 485353; calls by dose curve; further: 0% is about no effect; nearly all actives have a fitted effect of over 55% in size
# NS1 function inh: blocks influenza NS1 protein function; Potency, µM (titrated, usually from 46.1 µM), for inactives: at the highest dose activity, positive = more growth; hit rate 0.4% among 270,000; AID 2326; calls by dose curve; further: actives are rising curves; nearly all actives have a fitted effect of over 50% in size
#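 OD600 was taken as the measure of yeast growth restored by compound in an NS1-expressing S. cerevisiae strain. Cells had been washed out of glucose medium and diluted 1:100 into galactose -URA medium, pH 6.0.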
# * = called active by the depositor; ? = inconclusive; / = no result shown; [ ] = another dose, or the depositor's remark. This is a sample that favours compounds with a hit; in the whole collection about 12% have one here. Unless noted, the call rests on the fitted dose curve; in most records, active means well fitted curve in the direction sought with a large enough effect; inconclusive means small, poorly fitted or top-dose-only effect, or another doubt; inactive means no such curve, though single readings can be large; an effect the other way counts as inactive or inconclusive. Potency means the concentration at half of the fitted maximal effect.
SMILES,Pf growth 48h,HCV inh,AMA1 RON2 block,Pf growth 96h,SARS PLpro yeast,NS1 function inh
COc1cccc(CN2CCN(CCCc3ccccc3)C(CCO)C2)c1O (configuration not stated),-24.9%,-0.7%,13.7%,7.38µM*,1.5%,-2.4%
Cc1cccc(NC(=O)CN2CCC(NC(=O)C3CCCCC3)CC2)c1C,6.3%,-1.2%,-0.4%,4.15µM*,13.3%,4.9%
CCOC(=O)C1(CC2CCCCO2)CCN(Cc2nccn2-c2cccc(C)c2)CC1 (configuration not stated),?,-29.1%,31.1%,0.0%,0.4%,-0.7%
COCc1cc(N2CCCCC2)nc(-c2ccccc2)n1,1.1%,5.62µM*,12.3%,-1.4%,-2.6%,/
COc1cc(C(=S)N2CCOCC2)ccc1OC(=O)c1ccc(Br)cc1,12.9%,14.9%,-12.2%,5.22µM*,2.0%,-38.0%
CCOC(=O)c1csc(NC(=O)c2ccc(OC)c(OC)c2)n1,67.1%,?,-0.6%,/,-10.7%,-73.6%
O=C(Cn1cnc2cc([N+](=O)[O-])ccc2c1=O)NCc1ccccc1,-9.2%[5.75 µM],1.4%,1.2%,4.6%,3.0%,0.2%
CN(Cc1ccccc1)CC(O)COc1ccc(CNCCc2ccncc2)cc1 (configuration not stated),5.22µM*,12.6µM*,-0.1%,-47.2%,-0.4%,-2.8%
CN(CC(=O)Nc1ccccc1Cl)C(=O)CN1C(=O)C2CC=CCC2C1=O (configuration not stated),/,5.5%,0.2%,/,0.7%,/
COc1ccccc1-c1c(-c2ccc(OCC(=O)NN)cc2O)n[nH]c1C(F)(F)F,8.28µM*,?,50.3%,7.38µM*,-0.1%,?
CCN(Cc1ccccc1)C1CCN(Cc2ccc(SC)cc2)CC1,?,7.08µM*,?,-25.6%,-3.6%,/
c1ccc(-n2cnnc2SCc2cn3cccnc3n2)cc1,10.3%,10.7%,2.7%,?,3.0%,2.9%
c1ccc2c[n+](Cc3ccnc4ccccc34)ccc2c1,/,/,/,/,/,0.3%
Cc1ccc(C)c(N2CCN(C(=O)CCNS(=O)(=O)c3ccc4c(c3)oc(=O)n4C)CC2)c1,-29.5%,?,-0.1%,1.65µM*,1.3%,15.8%
Cc1cc(-c2nn(-c3ccccc3F)cc2CN2CCCC(CO)C2)c(C)s1 (configuration not stated),22.0%,?,-4.1%,2.33µM*,-1.5%,0.8%
O=C(COc1ccc2c(c1)CCC2)Nc1ccccn1,-19.7%,-10.4%,7.0%,-95.2%,1.9%,/
CS(=O)(=O)c1ccc(-n2nnc3ccccc32)c([N+](=O)[O-])c1,-18.8%,-11.0%,-15.6%,-16.5%,1.8%,22.2%
CC1CCc2c(nc3sc4c(c3c2N)CCCC4)C1 (configuration not stated),-77.7%,11.2µM*,-19.6%,?,-45.0%,-24.9%
COc1ccc(CCC(=O)OCC(=O)Nc2c(C)n(C)n(-c3ccccc3)c2=O)cc1,-3.2%,0.4%,-2.3%,11.1%,4.9%,/
COc1ccc(N(CC(=O)Nc2ccc(Cc3ccncc3)cc2)S(=O)(=O)c2ccccc2)cc1,13.1µM*,?,-1.6%,3.2%,0.7%,12.4%
N#Cc1ccc(C(=O)N2CCCCC2c2cc(C(=O)Nc3cccc(C#N)c3)no2)cc1 (configuration not stated),/,/,0.0%,/,/,/
Cc1ccc(C)c(NC(=S)N/N=C2/CCCCc3ccccc32)c1,8.28µM*,?,28.1%[2.32 µM],4.15µM*,?,-11.5%
Cc1ccc(S(=O)(=O)Nc2cccc(C(=O)N3CCCC3)c2)cc1F,-5.4%,30.3%,0.8%,19.9%,-3.2%,/
